Source: PubChem BioAssay (NCI)
The panel holds about 83,000 compounds, 20% with a hit somewhere; the sample as a whole holds those more often.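 In brief: 96-well plates, 48 h treatment, single concentration, percent growth endpoint.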 A number with no mark means an inactive call. Activity calls are given as the source filed them. How the source made its calls: active means growth percent below 10; inactive means the rest.

Tests used:
Assay in all cases: NCI-60 one-dose screen, 48 h (100 = growth as untreated, 0 = no growth, -100 = all killed)
Details in all cases: 10 µM unless noted
SR leukemia = system: SR leukemia
RPMI-8226 leukemia = system: RPMI-8226 leukemia
OVCAR-8 ovarian = system: OVCAR-8 ovarian
OVCAR-5 ovarian = system: OVCAR-5 ovarian
OVCAR-4 ovarian = system: OVCAR-4 ovarian
SK-OV-3 ovarian = system: SK-OV-3 ovarian
IGROV1 ovarian = system: IGROV1 ovarian
OVCAR-3 ovarian = system: OVCAR-3 ovarian
HS 578T breast = system: HS 578T breast
NCI/ADR-RES ovarian = system: NCI/ADR-RES ovarian

SMILES	growth (SR leukemia)	growth (RPMI-8226 leukemia)	growth (OVCAR-8 ovarian)	growth (OVCAR-5 ovarian)	growth (OVCAR-4 ovarian)	growth (SK-OV-3 ovarian)	growth (IGROV1 ovarian)	growth (OVCAR-3 ovarian)	growth (HS 578T breast)	growth (NCI/ADR-RES ovarian)
O=S(=O)(NCCNc1cc(-c2cn(-c3ccccc3)nc2-c2cccc(O)c2)ccn1)c1cccc(F)c1	18.9%	22.9%	34.2%	54.8%	39.4%	50.3%	43.5%	50.8%	37.6%	33.1%
c1cnc2[nH]cc(-c3csc(-c4cn(CCCN5CCCCC5)c5ccccc45)n3)c2c1	-31.4% (active)	-26.8% (active)	69.7%	92.5%	75.7%	94.2%	34.6%	60.4%	73.3%	68.1%
NC1=NN(c2ccccc2)C(=O)/C1=C/c1ccc(Cl)cc1	94.2%	94.8%	99%	98.1%	109%	96.3%	99.4%	108%	106%	103%
Cn1c(=O)c2c(ncn2CCC(=O)Nc2ccc(F)cc2)n(C)c1=O	105%	97.2%	108%	103%	111%	85%	112%	107%	103%	106%
Cc1ccc(C)c2c1CCC2C(C)C (stereo not given)	89.3%	96.7%	100%	98.3%	100%	92.9%	103%	104%	100%	105%
COc1ccc2c(c1)c(-c1nc(-c3c[nH]c4ncccc34)cs1)cn2CCN	0.217% (active)	52.7%	70.5%	88.6%	57.1%	60.7%	30.4%	70.5%	62.3%	84.1%
CC[C@H](CC[C@@H](C)[C@H]1CC[C@H]2[C@@H]3/C(=C/c4cccnc4)C(=O)C4=CC(=O)CC[C@]4(C)[C@H]3CC[C@]12C)C(C)C	62.4%	74.4%	64.5%	105%	100%	112%	95.6%	102%	107%	90.5%
CCCCC[C@H]1C/C=C2/C(=O)C=C[C@@H]2C/C=C\CCCC(=O)O[C@@H](CCCCC)C/C=C2/C(=O)C=C[C@@H]2C/C=C\CCCC(=O)O1	-21.5% (active)	-30.4% (active)	-20.7% (active)	-68.2% (active)	-74.3% (active)	-52.7% (active)	-68.3% (active)	-93.5% (active)	4.33% (active)	-2.14% (active)
Cn1cc(-c2csc(-c3cn(CCCN4CCCCC4)c4ccc(F)cc34)n2)c2cccnc21	65.9%	69.2%	95.3%	91.8%	92.8%	99.3%	85.2%	93.2%	82.5%	89.5%
COc1ccc(O)c(-c2cc(-c3ccc(Cl)cc3)c(C#N)c(=O)[nH]2)c1	33.5%	62.3%	68.3%	106%	74.4%	82.8%	78.5%	73.4%	58.7%	62.5%
Cc1ccc(-c2nc([P+](c3ccccc3)(c3ccccc3)c3ccccc3)c(N3C[C@H]4C[C@H](C3)c3cccc(=O)n3C4)o2)cc1	87.9%	11.5%	86.6%	105%	77.3%	123%	46.4%	54%	94.4%	94.9%
N#Cc1c(-c2ccco2)nc2c(c(-c3ccccc3)nn2-c2ccccc2)c1-c1ccc(O)cc1	19.7%	55.3%	55.2%	93.4%	77.7%	46.4%	84.2%	86%	53.8%	76.4%
COc1cccc(-c2nn(-c3ccccc3)cc2-c2ccnc(NCCNS(=O)(=O)c3cccc(F)c3)c2)c1	9.17% (active)	23.7%	20.2%	64.9%	31.1%	46.6%	38%	40.4%	40.2%	22.1%
C[Si](C)(C)Cc1ccccc1	143%	71.6%	107%	94.1%	113%	112%	125%	127%	120%	105%
COc1cc(-c2c(C#N)c(-c3cccs3)nc3c2c(-c2ccccc2)nn3-c2ccccc2)ccc1O	60.5%	94.3%	84.2%	95.4%	83.5%	82.7%	91.3%	101%	78.6%	88.9%
Cc1cc(N(CCNc2ccnc3cc(Cl)ccc23)Cc2ccco2)nc(Cl)n1	-14.5% (active)	-29.5% (active)	-26.6% (active)	-37.5% (active)	-59.7% (active)	-36.3% (active)	-72.1% (active)	-89.5% (active)	6.7% (active)	-4.64% (active)
Cc1nn(-c2ccc(Br)cc2)c2nc3[nH]c(=O)[nH]c(=O)c3nc12	114%	121%	111%	112%	103%	110%	107%	117%	104%	107%
CC(C)(C)c1ccc(OP(=S)(N/N=C/c2ccccc2O)Oc2ccc(C(C)(C)C)cc2)cc1	61.6%	45.8%	82.8%	91.6%	65.1%	65.2%	63.5%	47.5%	94.5%	87.8%
COc1cc(-c2cc3cc(O)ccc3oc2=O)cc(OC)c1OC	84%	91.7%	93.8%	88.8%	97.3%	102%	98.7%	114%	81.6%	91.2%
